SARS PLpro yeast = qHTS of Yeast-based Assay for SARS-CoV PLP; S. cerevisiae expressing SARS-CoV PLpro, growth rescue; Potency, µM (top dose mostly 32.9 µM), usual class: activators; hit rate 0.19% among 330,000; AID 485353, 2010; calls by dose curve; note: nearly all actives have a fitted effect of over 55% in size
Cycloheximide cs = Cycloheximide Counterscreen for Small Molecule Inhibitors of Shiga Toxin; cell reporter, cycloheximide protein synthesis inhibition counterscreen; max response, %; hit rate 12% among 300,000; AID 2314, 2010; in the data active = max response mostly above about 13%, no sharp cut-off; inactive = mostly below about 14%; note: read at 38.3 µM for the half of the compounds with a filed dose
TbPYK inhibitor = qHTS of Trypanosoma Brucei Inhibitors; hit rate 0.12% among 410,000; AID 624173, 2012; Potency, µM (titrated, usually from 76.8 µM), usual class: inhibitors; pyruvate kinase (Trypanosoma brucei), Q57TT1; TbPYK enzyme, Kinase-Glo Plus ATP luminescence, 45 min; note: nearly all actives have a fitted effect of over 50% in size
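Glycolytic pyruvate kinase of T. brucei was incubated with substrate, test compound and 130 uM ADP for 45 minutes at room temperature. Luminescent Kinase-Glo Plus signal was measured after 10 minutes.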
NS1 inh = qHTS Assay for Inhibitors of Influenza NS1 Protein Function | Potency, µM (doses to about 46.1 µM) | hit rate 0.4% among 270,000; calls by dose curve; note: actives are rising curves; nearly all actives have a fitted effect of over 50% in size
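Compounds were scored for reversing the slow growth caused by influenza A NS1 in S. cerevisiae, measured by optical density at 600 nm. Assay medium contained 2% galactose at pH 6.0; NS1-free yeast of the same strain were the positive control.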
Shiga toxin inh = A qHTS for Small Molecule Inhibitors of Shiga Toxin; inhibition, % at 38.7 µM; AID 2315, 2010; hit rate 9.2% among 290,000; Vero cells, Shiga toxin protein synthesis inhibition reporter; in the data active = inhibition mostly above about 28%, no sharp cut-off; inactive = mostly below about 43%
LmPK inhibitor = qHTS Assay for Inhibitors of Leishmania Mexicana Pyruvate Kinase (LmPK). Q27686. purified LmPK, Kinase-Glo ATP luminescence, 1 h. Potency, µM (doses to about 57.5 µM), usual class: inhibitors. hit rate 0.37% among 290,000
Target sequence (Q27686 whole entry, looked up): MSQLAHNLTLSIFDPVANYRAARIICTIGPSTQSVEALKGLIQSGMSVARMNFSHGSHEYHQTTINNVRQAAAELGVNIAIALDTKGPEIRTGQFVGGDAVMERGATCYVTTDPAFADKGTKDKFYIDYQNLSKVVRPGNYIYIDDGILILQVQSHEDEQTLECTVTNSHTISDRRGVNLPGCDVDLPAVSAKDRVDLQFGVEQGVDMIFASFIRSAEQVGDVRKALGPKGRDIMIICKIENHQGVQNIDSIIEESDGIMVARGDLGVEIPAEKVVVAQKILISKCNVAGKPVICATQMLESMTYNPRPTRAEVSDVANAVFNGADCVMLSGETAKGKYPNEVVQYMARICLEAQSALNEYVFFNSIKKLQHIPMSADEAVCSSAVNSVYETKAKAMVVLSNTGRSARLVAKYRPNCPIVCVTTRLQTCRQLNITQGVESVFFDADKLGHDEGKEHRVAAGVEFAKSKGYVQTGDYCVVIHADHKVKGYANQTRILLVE
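ATP generated from ADP (0.1 mM) and PEP (0.5 mM) by 0.1 nM LmPK over 1 h at room temperature (pH 7.2 imidazole buffer) was detected by coupled luciferase luminescence. Values were normalized to uninhibited and no-enzyme wells.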
Numbers stand for hits. Shown is part of a subset that was picked to be rich in hits. Unless noted, calls come from the whole dose curve; as a rule, active = well fitted curve in the direction sought with a large enough effect; inconclusive = small, poorly fitted or top-dose-only effect, or another doubt; inactive = no such curve, though single readings can be large; an effect the other way counts as inactive or inconclusive.

Nc1nc(SCc2ccc(Cl)cc2)ns1 was read as SARS PLpro yeast inactive, Cycloheximide cs 38, TbPYK inhibitor inactive, NS1 inh inactive, Shiga toxin inh 68 and LmPK inhibitor inactive.
Screening O=C(Nc1cnn(Cc2ccc(F)cc2)c1)c1cc(-c2ccc(Br)cc2)on1 returned NS1 inh inactive.
Cc1csc(/N=C/c2ccc([N+](=O)[O-])cc2)n1 was read as SARS PLpro yeast inactive, Cycloheximide cs inactive, TbPYK inhibitor inactive, NS1 inh inactive, Shiga toxin inh inactive and LmPK inhibitor inactive.
c1ccc(CSC2=NCCS2)cc1 was read as SARS PLpro yeast inactive, Cycloheximide cs inactive, TbPYK inhibitor inactive, Shiga toxin inh 120 and LmPK inhibitor inactive.
For C/C(=N\Nc1cccc(C(=O)O)c1)c1ccc(Cl)s1 the results were SARS PLpro yeast inactive, Cycloheximide cs 68, TbPYK inhibitor inactive, Shiga toxin inh 121 and LmPK inhibitor inactive.
`c1ccc(COc2cccc(CNCc3cccnc3)c2)cc1` gave SARS PLpro yeast inactive, Cycloheximide cs inactive, TbPYK inhibitor inactive, NS1 inh inactive, Shiga toxin inh inactive and LmPK inhibitor inactive.
For c1ccc(-c2ccc(OCCCn3cncn3)cc2)cc1 the results were SARS PLpro yeast inactive, Cycloheximide cs 41, TbPYK inhibitor inactive, NS1 inh inactive, Shiga toxin inh 61 and LmPK inhibitor inactive.
`COc1ccc(C2C(C#N)=C(N)N3C(=C2C#N)Sc2ccccc23)cc1` (centres undefined) gave SARS PLpro yeast inactive, Cycloheximide cs 20, NS1 inh inactive, Shiga toxin inh inactive and LmPK inhibitor inactive.
Screening O=C(Cc1c(O)c2ccccc2[nH]c1=O)NCc1ccccc1F returned SARS PLpro yeast inactive, Cycloheximide cs 60.2, TbPYK inhibitor inactive, NS1 inh inactive, Shiga toxin inh 93.5 and LmPK inhibitor inactive.
Screening O=C(NCc1ccncc1)Nc1ccc(F)cc1 returned SARS PLpro yeast inactive, Cycloheximide cs inactive, TbPYK inhibitor inactive, NS1 inh inactive, Shiga toxin inh inactive and LmPK inhibitor inactive.
For C[C@@H]1CN([C@H](C)CO)C(=O)CCCn2nncc2CO[C@H]1CN(C)Cc1ccc2cccnc2c1 the results were TbPYK inhibitor inactive.
For CC1(C)COC(c2ccccc2Cl)OC1 the results were TbPYK inhibitor inactive.
For COCCNC(=O)CSc1nc(-c2ccc(C)cc2)nc2c1c(=O)n(C)c(=O)n2C the results were TbPYK inhibitor inactive.
For Cn1ccnc1SCC(=O)c1ccc(OC(F)F)cc1 the results were SARS PLpro yeast inactive, Cycloheximide cs 33.4, TbPYK inhibitor inactive, NS1 inh inactive, Shiga toxin inh 78.4 and LmPK inhibitor inactive.
Screening Cc1ccc(C2=Nc3ccccc3N(CC(=O)NCc3ccccc3Cl)C(=O)C2)cc1C returned TbPYK inhibitor inactive.
For O=C(COc1ccccc1[N+](=O)[O-])N(Cc1ccco1)c1ccccn1 the results were TbPYK inhibitor inactive.
`Cc1nnn(C23CC4CC(CC(C(=O)NN)(C4)C2)C3)n1` gave SARS PLpro yeast inactive, Cycloheximide cs inactive, TbPYK inhibitor inactive, NS1 inh inactive, Shiga toxin inh inactive and LmPK inhibitor inactive.
Screening O=C(N/N=C/c1ccc(O)cc1O)/C(=C/c1ccccc1)CCO returned SARS PLpro yeast inconclusive, Cycloheximide cs 19, TbPYK inhibitor inactive, NS1 inh inactive, Shiga toxin inh inactive and LmPK inhibitor inactive.
CCc1ccc(NC(=O)CSC2=Nc3ccccc3C3=NC(CC(=O)NCc4ccccc4)C(=O)N23)cc1 (centres undefined) was read as TbPYK inhibitor inactive.
Screening O=C(NCCC1=CCCCC1)C1CCN(C(=O)c2ccc(Cl)cc2)CC1 returned SARS PLpro yeast inactive, Cycloheximide cs 30.6, TbPYK inhibitor inactive, NS1 inh inactive, Shiga toxin inh 66.5 and LmPK inhibitor inactive.

Assay outcomes: PubChem, National Center for Advancing Translational Sciences (NCATS)
